# The list is not random: actives were taken first. Their share in the collection is about 6.7%.
# KB-3-1 tox – qHTS assay for MDR1-selective chemotherapeutics: Primary screen using the parental adenocarcinoma cell KB-3-1; AID 1347075, 2019; Potency, µM (series often up to 46.1 µM), hits mostly cytotoxic; KB-3-1 viability, CellTiter-Glo ATP luminescence, 72 h; actives 1.4% (n = 400,000); also: % is scaled to controls: 0 for no effect and ±100 for the full control effect; nearly all actives have a fitted effect of over 60% in size
#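 Luminescent ATP read-out (CellTiter-Glo) measures survival of drug-naive KB-3-1 cells after 72 h compound exposure at 37 °C. Titration series was screened from lowest to highest concentration, with DMSO vehicle plates as background controls.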
# SW480 rereplic – A quantitative high throughput screen for small molecules that induce DNA re-replication in SW480 colon adenocarcinoma cells; SW480 DNA re-replication, Hoechst DNA content imaging, 48 h; Potency, µM (titrated, usually from 46.1 µM), without a hit: top-dose re-replication activation, actives largely listed as activators; actives 1.8% (n = 340,000); AID 624297, 2012; also: % of control where 0% means no effect; nearly all actives have a fitted effect of over 55% in size
#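 Quantitative HTS format with DMSO vehicle controls; 48 hr drug incubation at 37 C, then 40 min Hoechst staining and scanning imager measurement at 405 nm excitation.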
# KB-V1 MDR tox – qHTS assay for MDR1-selective chemotherapeutics: Primary screen using the drug-selected MDR subline cells KB-V1 | KB-V1 MDR cells viability, CellTiter-Glo, 72 h | Potency, µM (titrated, usually from 46.1 µM), most hits filed as cytotoxic | actives 3.4% (n = 400,000) | AID 1347076, 2019; also: % is scaled to controls: 0 for no effect and ±100 for the full control effect; nearly all actives have a fitted effect of over 60% in size
#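 Potencies derive from concentration-effect curves fitted to normalized luminescence (CellTiter-Glo) of KB-V1 cells treated for 72 h at 37 degrees C in phenol-red-free DMEM containing 10% FBS.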
# PINK1 expr mod – A Quantitative High throughput Screen to Identify Chemical Modulators of PINK1 Expression; PINK1 immunofluorescence, high-content cytometry, 24 h; Potency, µM (highest dose often 76.6 µM), inactives show at the highest dose activation (PINK1 increase), usual class: activators; actives 0.2% (n = 410,000); AID 624263, 2012; active = well fitted activation curve with a large enough effect; inconclusive = small, poorly fitted or top-dose-only effect; cell line not stated here; also: % of control where 0% means no effect; nearly all actives have a fitted effect of over 65% in size
#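 Stable cell line treated 24 h with compounds at 5 concentrations (CCCP controls), then fixed and immunostained for PINK1 plus nuclear and cell stains; PINK1 immunofluorescence quantified by laser-scanning microplate cytometry.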
# MCF10A rereplic – A quantitative high throughput screen for small molecules that induce DNA re-replication in MCF 10a normal breast cells | MCF 10A DNA re-replication, Hoechst nuclear intensity, 48 h | Potency, µM (top dose mostly 46.1 µM), without a hit: top-dose activity, positive = re-replication, actives largely listed as activators | actives 2.9% (n = 350,000) | AID 624296, 2012; also: % of control where 0% means no effect; nearly all actives have a fitted effect of over 50% in size
# The depositor's hits bear a star; i = inactive; ? = inconclusive; · = no result given; [ ] = remark or other dose. Unless noted, calls follow the shape of the dose curve; as a rule, active = well fitted curve in the direction sought with a large enough effect; inconclusive = small, poorly fitted or top-dose-only effect, or another doubt; inactive = no such curve, though single readings can be large; an effect the other way counts as inactive or inconclusive. Potency is read from the fitted curve at half-maximal effect.
SMILES,KB-3-1 tox,SW480 rereplic,KB-V1 MDR tox,PINK1 expr mod,MCF10A rereplic
COc1ccc(CC(=O)NNS(=O)(=O)c2ccc(F)cc2)cc1,i,22%,i,2%,-1%
CC1CCCN(C(=O)c2ccc3ncsc3c2)C1 (configuration not stated),i,3.7µM*,i,3%,9%
Cc1ccc(Cl)cc1N1CCN(C(=O)C2CCN(Cc3nc(-c4ccc(Cl)cc4)oc3C)CC2)CC1,i,·,i,0%,·
O=C(Cc1cccs1)N1CCN(c2nc(-c3ccc(Cl)cc3)cs2)CC1,i,11%,8.2µM*,-2%[38.3 µM],26%
CCCCCCCNC1=CC(=O)CC(c2ccccc2)C1 (configuration not stated),7.3µM*,?,?,40µM*,18µM*
CC1CCc2nc(NC(=O)CN3CCN(c4ccc(F)cc4)CC3)sc2C1 (configuration not stated),i,4%,i,1%,16%
O=C(COc1ccc(Cl)cc1)N1CCN(c2ccc([N+](=O)[O-])c(N3CCOCC3)c2)CC1,i,-8%,16µM*,8%,-2%
CCN(Cc1ccc(Cl)s1)C(=O)c1cccc(OCc2c(C)noc2C)c1,?,4%,5.8µM*,8%,?
O=C(NC(=S)Nc1nc2c(s1)CCCC2)c1ccc(C(=O)c2ccccc2)cc1,23µM*,1%,4.1µM*,0%,1%
CCCCCc1ccc(-c2cn(Cc3ccc4c(c3)C(=O)c3ccccc3C4=O)nn2)cc1,i,·,i,·,·
C/C(=N\N=C(/N)SC1CC(=O)N(c2ccccc2)C1=O)c1cccs1 (configuration not stated),i,3.7µM*,i,3%[38.3 µM],2.3µM*
CSCCC(NC(=O)c1ccccc1Cl)C(=O)NCCOc1ccc(C)cc1 (configuration not stated),i,·,?,0%,·
COc1cccc(C=NNC(=O)c2ccncc2)c1O,21µM*,?,i,-1%,?
Cc1cc(C)c(NC(=O)Cn2c(=O)n(CCC(=O)N3CCc4ccccc4C3)c(=O)c3ccccc32)c(C)c1,i,·,?,8%,·
NC(=S)N/N=C/c1cc([N+](=O)[O-])ccc1OCCOc1ccccc1,i,1%,i,11%,1%
COc1ccc(C2CC(c3cccs3)=NN2c2ccc(C=O)cc2)cc1 (configuration not stated),i,?,?,-4%,?
CCOc1ccc(Nc2nc(N)nc(CCl)n2)cc1,13µM*,?,i,-3%,?
COCCCN(C(C)=O)c1nc(-c2ccc(OC)cc2)cs1,12µM*,?,7.3µM*,3%,?
Cc1cccn2c(=O)c(C=O)c(N3CCSCC3)nc12,i,5.8µM*,i,0%,0%
O=C(c1ccccc1-n1cccn1)N1CCOc2c(cc(-c3ncc(C(F)(F)F)cc3Cl)cc2OCC2CCCO2)C1 (configuration not stated),·,·,·,-1%,·
COc1cccc(NC(=O)CN(C)C(=O)/C=C/c2cn(Cc3ccccc3)nc2-c2cccnc2)c1,i,15µM*,i,2%,?
C[C@H](CO)N1C[C@H](C)[C@@H](CN(C)S(=O)(=O)c2ccc(-c3ccccc3)cc2)OCc2cn(nn2)CCCC1=O,i,·,i,1%,·
COc1cccc(CN(C)C(=O)c2cccc(OCc3ccccc3)c2)c1,i,-1%,?,0%,10%
O=C(O)c1ccc2oc(=O)c(S(=O)(=O)c3ccc(F)cc3)cc2c1,i,9%,i,-1%,6%
O=C(N/N=C/c1ccc(-c2cccc([N+](=O)[O-])c2)o1)[C@H]1C[C@@H]1c1ccccc1,i,-4%,?,13%,12%
SMILES,KB-3-1 tox,SW480 rereplic,KB-V1 MDR tox,PINK1 expr mod,MCF10A rereplic
Cc1cccc(-c2nc(CN3CCCC(C(=O)NC4CCCC4)C3)c(C)o2)c1 (configuration not stated),i,?,9.2µM*,0%[38.3 µM],?
CCOc1ccc(NS(=O)(=O)c2csc(C(N)=O)c2)cc1,i,-1%,i,-3%,10%
CC(=O)Nc1ccc(NC(=O)CCN2C(=O)c3ccccc3C2=O)cc1,i,-38%,i,1%,0.58µM*
Cc1cc(Oc2ccccc2)nc(NCc2ccccc2)n1,16µM*,?,21µM*,12%,19%
CCOC(=O)[C@]12CCC=C1N(Cc1cccc3ccccc13)C(=O)[C@H](CC(=O)NCc1ccc(OC)c(OC)c1)C2,6.5µM*,·,?,0%,·
CCNC(=O)C1(C)CCCN(Cc2ccccc2-c2ccccc2)C1 (configuration not stated),i,·,i,1%,·
Cc1oc2c(cc(NS(=O)(=O)c3ccc(C(C)C)cc3)c3ccccc32)c1C(=O)O,i,?,?,1%,?
Cc1nnc(NC(=O)C2c3ccccc3Oc3ccccc32)s1,?,?,i,-1%,13µM*
Cc1cc(C)n2nc(C(=O)N/N=C/c3ccccc3Cl)nc2n1,i,-8%,i,1%,-1%
Cc1cc(C(=O)CSc2nnc(-c3ccc(Cl)cc3)n2CC2CCCO2)c(C)n1C (configuration not stated),i,2%,6.5µM*,-4%,10%
O=C1C2C3C=CC(O3)C2C(=O)N1N=Cc1cccc2ccccc12 (configuration not stated),i,-1%,i,-3%,2%
CN(C)C(=O)CCSC(SCCC(=O)O)c1cccc(/C=C/c2ccc3ccc(Cl)cc3n2)c1 (configuration not stated),·,-9%,·,·,?
CCCCNc1cnn(-c2ccccc2)c(=O)c1Cl,i,-4%,i,3%,-3%
CC(=O)Nc1ccc(S(=O)(=O)NNC(=O)c2cccc([N+](=O)[O-])c2)cc1,i,3%,i,0%,-5%
O=C(COc1ccc(Cl)cc1)Nc1ccc(N2CCN(C(=O)c3ccco3)CC2)cc1,?,14%,13µM*,2%[38.3 µM],?
Cc1ccc(C(=O)N2CCN(c3cccc(C)c3C)CC2)o1,16µM*,8%,?,2%,?
COC(=O)Cn1cc(/C=N/NC(=O)c2ccc(C#N)cc2F)c2ccccc21,i,26%,i,11µM*,-12%
Cc1oc2c(O)c(O)ccc2c(=O)c1-c1cnn(-c2ccccc2)c1,i,?,3.7µM*,2%[38.3 µM],20%
Cc1ccc(C(=O)Nc2ncc(Cc3ccccc3)s2)o1,3.5µM*,-20%,i,·,?
CCn1c(O)c(N=N)c2ccccc21,i,-7%,i,4%,-10%
CN1CCCN(C(=O)c2ccc(Cl)c(S(=O)(=O)N(C)c3ccccc3)c2)CC1,i,13%,?,1%[38.3 µM],21µM*

# Bioassay records (PubChem)
